S2 tox – viability counter-screen for ATXN expression inhibitors; Potency, µM (doses to about 56.7 µM), usual class: cytotoxic; 400,000 tested, 0.49% active; S2 cells (HEK-293 line with an ATXN2-luciferase reporter) viability, CellTiter-Fluor protease fluorescence, 24 h; AID 651635; note: nearly all actives have a fitted effect of over 40% in size
DT40 TDP1 CPT – growth inhibition of DT40 Tdp1-/-;hTDP1 cells with camptothecin (screen for TDP1 inhibitors); chicken DT40 Tdp1-/-;hTDP1 cells + 20 nM CPT, ATP luminescence, 48 h; Potency, µM (doses to about 46.2 µM), inactives show at the top dose activity change, negative = growth inhibition, usual class: inhibitors; 420,000 tested, 12% active; note: % is set by controls: 0 for no effect and ±100 for the full control effect; nearly all actives have a fitted effect of over 55% in size
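Chicken DT40 Tdp1-/- cells complemented with human TDP1, 400 cells/well, exposed to compounds plus 20 nM camptothecin for at least 48 h at 37 C; viability read as ATP content by CellTiter-Glo luminescence.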
ATXN2 expr inh – reduces ATXN2 reporter expression in HEK-293 cells; HEK-293 ATXN2-luciferase reporter, luminescence, 24 h; Potency, µM (top dose mostly 57 µM), for the others: top-dose activity change, negative = inhibition, actives largely listed as inhibitors; 360,000 tested, 0.72% active; AID 1745845; note: % is set by controls: 0 for no effect and ±100 for the full control effect; nearly all actives have a fitted effect of over 55% in size
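ATXN2-luciferase reporter cells (luciferase flanked by upstream and downstream ATXN2 gene portions) were treated 24 h at 37 °C with compounds at up to 57 uM. SteadyGlo luminescence gave expression; GF-AFC fluorescence gave viability.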
TGFb inhibitor – blocks TGF-b signaling; HepG2 CAGA-GFP TGF-b/SMAD3 reporter, GFP fluorescence, 18 h; TGF-beta stimulated, 500 pg/mL final; Potency, µM (doses to about 46.1 µM), for the others: at the highest dose activity, negative = inhibition, hits mostly inhibitors; 410,000 tested, 1.2% active; AID 588855; note: % is set by controls: 0 for no effect and ±100 for the full control effect; nearly all actives have a fitted effect of over 65% in size
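Read-out: total well GFP (ex488/em500-530) summed from mean per-cell fluorescence. Cells: HEPG2 CAGA-GFP, 1% FBS DMEM, 18 h at 37 degrees C with 500 pg/mL final TGF-beta. Unstimulated wells served as the full-inhibition control; stimulated DMSO wells = 0%.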
HepG2 viability – HepG2 cytotoxicity, counter-screen for TGF-b inhibitors; HepG2 CAGA-GFP viability, ATP luminescence, 18 h; Potency, µM (doses to about 46.1 µM), for inactives: at the top dose activity change, negative = cytotoxicity, actives largely listed as cytotoxic; 410,000 tested, 0.76% active; AID 588856
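HepG2 CAGA-GFP cells (1000/well, DMEM with 1% FBS) received compound, then TGF-beta at 500 pg/mL final, and were incubated 18 hours at 37 degrees C. Viability was read by CellTiter-Glo luminescence. Media-only wells were set as complete cell-killing and DMSO as no toxicity.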
TDP1 cell noCPT – qHTS for Inhibitors of human tyrosyl-DNA phosphodiesterase 1 (TDP1): qHTS in cells in absence of CPT; DT40 Tdp1-/- hTDP1 cells, no CPT, ATP luminescence, 48 h; Potency, µM (titrated, usually from 46.2 µM), without a hit: top-dose activity change, negative = growth inhibition, most hits filed as inhibitors; 420,000 tested, 15% active; note: % is set by controls: 0 for no effect and ±100 for the full control effect; nearly all actives have a fitted effect of over 55% in size
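A cellular qHTS used chicken DT40 cells lacking endogenous Tdp1 but carrying stably transfected human TDP1. Compounds were applied without camptothecin, and cell growth kinetics were judged by ATP-dependent luminescence after ≥48 hr.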
* hit, by the source's call; [ ] = dose if it differs, or a comment. A selection: hits, their analogues and other compounds. The true share with any hit is near 17%. Calls come from the whole dose curve; as a rule, active = well fitted curve in the direction sought with a large enough effect; inconclusive = small, poorly fitted or top-dose-only effect, or another doubt; inactive = no such curve, though single readings can be large; an effect the other way counts as inactive or inconclusive. Potency is the fitted concentration of half-maximal effect.

How did COc1ccc(NC(=O)c2ccc3ccccc3n2)cc1S(=O)(=O)N1CCCCC1 do in these assays?
S2 tox: inconclusive; DT40 TDP1 CPT: 21µM*; ATXN2 expr inh: -5%; TGFb inhibitor: 5%; HepG2 viability: 1%; TDP1 cell noCPT: 16µM*

What do the screens show for `COc1ccc(-c2ccc(-c3cc(=O)oc4cc(OC)c(OC)c(OC)c34)cc2)cc1`?
S2 tox: inactive; DT40 TDP1 CPT: -1%; ATXN2 expr inh: -5%; TGFb inhibitor: -2%; HepG2 viability: -13%; TDP1 cell noCPT: -26%

What do the screens show for `CC[C@]12c3[nH]c4ccc(Cl)cc4c3CCN1C(=O)[C@@H](CC(=O)NCc1ccc(OC)c(OC)c1)C[C@@H]2C(=O)N1CCN(C(=O)C2CC2)CC1`?
S2 tox: inactive; DT40 TDP1 CPT: inconclusive; ATXN2 expr inh: -4%; TGFb inhibitor: -23%; HepG2 viability: -6%; TDP1 cell noCPT: 16µM*

Results for Cn1c(NCc2ccco2)nc2c1c(=O)n(Cc1ccc(Cl)cc1)c(=O)n2C ?
S2 tox: inactive; DT40 TDP1 CPT: inconclusive; ATXN2 expr inh: -22%; TGFb inhibitor: 14%; HepG2 viability: -14%; TDP1 cell noCPT: 18µM*

What do the screens show for `Cc1ccc(NS(=O)(=O)c2ccc(NC(=O)c3ccc(Br)o3)cc2)c(C)c1`?
S2 tox: inactive; DT40 TDP1 CPT: inconclusive; ATXN2 expr inh: -32%; TGFb inhibitor: inconclusive; HepG2 viability: -10%; TDP1 cell noCPT: 26µM*

Results for Cc1ccc(CNc2nc3ccccc3c3nc(-c4cccc(C)c4)nn23)cc1 ?
DT40 TDP1 CPT: 2%; TGFb inhibitor: 4%; HepG2 viability: 2%; TDP1 cell noCPT: -24%

Results for CCN(CC)c1cc2c(cc1F)c(=O)c(S(=O)(=O)c1ccccc1)cn2Cc1ccccc1 ?
DT40 TDP1 CPT: 15µM*; TGFb inhibitor: -5%; HepG2 viability: -3%; TDP1 cell noCPT: 16µM*

What do the screens show for `O=C(CNC(=O)c1ccc(Br)o1)Nc1ccc(F)c(S(=O)(=O)N2CCOCC2)c1`?
S2 tox: inactive; DT40 TDP1 CPT: -16%; ATXN2 expr inh: 3%; TGFb inhibitor: inconclusive; HepG2 viability: -6%; TDP1 cell noCPT: -16%

How did COc1ccc(CCNC(=O)C2CCCN2S(=O)(=O)c2ccc(F)cc2)cc1OC (stereo unspecified) do in these assays?
S2 tox: inactive; DT40 TDP1 CPT: 1%; ATXN2 expr inh: -27%; TGFb inhibitor: 1%; HepG2 viability: -4%; TDP1 cell noCPT: -10%

What do the screens show for `COc1ccccc1/C=C/C=N/NC(=O)CCn1cnc2ccccc21`?
S2 tox: inactive; DT40 TDP1 CPT: 16µM*; ATXN2 expr inh: -21%; TGFb inhibitor: -1%; HepG2 viability: -7%; TDP1 cell noCPT: 10µM*

What do the screens show for `COc1ccc(-c2cc3c(c4c2ccn4C)C2CCC3O2)cn1` (stereo unspecified)?
S2 tox: inactive; DT40 TDP1 CPT: 18µM*; ATXN2 expr inh: -23%; TGFb inhibitor: -31%; HepG2 viability: -4%; TDP1 cell noCPT: 16µM*

How did C(=Nc1ccc(/C=C/c2ccnc3ccccc23)cc1)c1cccs1 do in these assays?
DT40 TDP1 CPT: inconclusive; TGFb inhibitor: -2%; HepG2 viability: -22%; TDP1 cell noCPT: 13µM*

What do the screens show for `CCOc1ccccc1C(=O)NC(C(=O)OCC(=O)Nc1nnc(-c2ccccc2)o1)C(C)C` (stereo unspecified)?
S2 tox: inactive; DT40 TDP1 CPT: -8%; ATXN2 expr inh: -5%; TGFb inhibitor: 2%; HepG2 viability: -2%; TDP1 cell noCPT: -20%

Results for O=c1c(-c2ccc(Cl)cc2)cnc2n1CCS2 ?
S2 tox: inactive; DT40 TDP1 CPT: inconclusive; ATXN2 expr inh: 28%; TGFb inhibitor: 0%; HepG2 viability: -4%; TDP1 cell noCPT: inconclusive

What do the screens show for `O=C(c1ccc2c(c1)N(Cc1ccc(F)cc1)CCS2)N1CCOCC1`?
S2 tox: inactive; DT40 TDP1 CPT: inconclusive; ATXN2 expr inh: -2%; TGFb inhibitor: 11%; HepG2 viability: 8%; TDP1 cell noCPT: inconclusive

What do the screens show for `CCn1c(=O)ccc2cc([N+](=O)[O-])ccc21`?
S2 tox: inactive; DT40 TDP1 CPT: 3%; ATXN2 expr inh: 18%[11.3 µM]; TGFb inhibitor: -3%; HepG2 viability: 3%; TDP1 cell noCPT: 4%

How did O=C(O)CNC(=O)CC1S/C(=N/N=C2\CSC(=O)N2)NC1=O (stereo unspecified) do in these assays?
S2 tox: inconclusive; DT40 TDP1 CPT: -9%; TGFb inhibitor: 2%; HepG2 viability: 1%; TDP1 cell noCPT: 0%

What do the screens show for `COc1ccc(CNC(=O)Cc2c(C(=O)O)c(C)cn2C)cc1`?
S2 tox: inactive; DT40 TDP1 CPT: 0%; ATXN2 expr inh: 6%; TGFb inhibitor: 26%; HepG2 viability: 8%; TDP1 cell noCPT: 3%

How did Cc1ccc(-n2c(SCC(=O)N(C)C3CCS(=O)(=O)C3)nc3ccccc3c2=O)cc1 (stereo unspecified) do in these assays?
S2 tox: inconclusive; DT40 TDP1 CPT: -24%; ATXN2 expr inh: -10%; TGFb inhibitor: 4%; HepG2 viability: 1%; TDP1 cell noCPT: -22%

How did COc1ccccc1N1CCN(S(=O)(=O)CCNC(=O)CCc2ccccc2)CC1 do in these assays?
S2 tox: inactive; DT40 TDP1 CPT: inconclusive; TGFb inhibitor: inconclusive; HepG2 viability: -23%; TDP1 cell noCPT: 16µM*

What do the screens show for `COC(=O)c1sccc1OCc1cccc(OC)c1`?
S2 tox: inactive; DT40 TDP1 CPT: 7%; TGFb inhibitor: 3%; HepG2 viability: -6%; TDP1 cell noCPT: -24%

Results for O=C(c1ccc(-c2nc3ccccc3s2)o1)N1CCN(c2ccccc2O)CC1 ?
S2 tox: inactive; DT40 TDP1 CPT: 23µM*; ATXN2 expr inh: 36%; TGFb inhibitor: inconclusive; HepG2 viability: -54%; TDP1 cell noCPT: 21µM*

Results for COc1ccc(C2c3c(-c4ccccc4O)n[nH]c3C(=O)N2CCc2ccc(OC)c(OC)c2)cc1 (stereo unspecified) ?
S2 tox: inconclusive; DT40 TDP1 CPT: 21µM*; ATXN2 expr inh: 0%; TGFb inhibitor: inconclusive; HepG2 viability: 1%; TDP1 cell noCPT: 23µM*

Results for CC(=O)N1c2ccccc2C(=O)C1N1CCN(c2ccc(F)cc2)CC1 (stereo unspecified) ?
DT40 TDP1 CPT: inconclusive; TGFb inhibitor: -17%; HepG2 viability: -17%; TDP1 cell noCPT: 15µM*

High-throughput results from PubChem BioAssay.
